Test results as given in PubChem BioAssay.
Active and inactive are the calls of the source.

Assays:
[1] = test system: Plasmodium falciparum Sir2 (PF13_0152, Sir2A); assay: Plasmodium falciparum Sir2A binding compounds – biochemical, small-molecule microarray, 635 nm fluorescence, primary screen (AID 1098); settings: fluorescence 635 nm, higher = more signal;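 further: score merges spot fluorescence intensity with its signal-to-noise ratio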
[2] = probe aDKK1 binding to arrayed compounds – biochemical, biotinylated probe, 635/667 nm fluorescence, primary screen (AID 1099); settings: small-molecule microarray, higher = more signal;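 further: score merges 667nm spot fluorescence with signal to noise across triplicate slides; reference of the scale not given here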
[3] = probe aCHRDL2 binding to arrayed compounds – biochemical, biotinylated probe, 635/667 nm fluorescence, primary screen (AID 1100); settings: small-molecule microarray, higher = more signal
[4] = change in splice reporter luminescence, either direction, cell-based, HEK293, spliceosome inhibition project, primary screen (AID 1101); settings: HEK293 splicing luciferase reporter, 24 h, higher = more signal, called active from +8 up or from −8 down;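 further: HEK293 cells carrying a splicing-competent luciferase reporter gene; test concentration not given here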
[5] = biological target: Fibroblast growth factor 10 (Homo sapiens) (UniProt O15520); assay: compounds binding fibroblast growth factor 10 – biochemical, small-molecule microarray, 635 nm fluorescence, primary screen (AID 1102); settings: FGF10 binding, fluorescence 635 nm, higher = more signal
Fibroblast growth factor 10 (Homo sapiens), sequence (O15520 whole entry, looked up): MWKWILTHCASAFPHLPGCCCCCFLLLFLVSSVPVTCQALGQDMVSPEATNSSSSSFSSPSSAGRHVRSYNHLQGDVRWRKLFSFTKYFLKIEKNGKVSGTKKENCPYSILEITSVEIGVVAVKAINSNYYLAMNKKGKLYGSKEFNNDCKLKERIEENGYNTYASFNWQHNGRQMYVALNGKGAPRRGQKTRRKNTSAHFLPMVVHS

[6] = test system: glycogen synthase kinase-3 (GSK3A per assay name; protocol says GSK3B); assay: compounds binding glycogen synthase kinase-3 – biochemical, small-molecule microarray, 635 nm fluorescence, GSK3A, primary screen (AID 1103); settings: fluorescence 635 nm, higher = more signal; further: the record names both GSK3A and GSK3B
[7] = biological target: Epidermal growth factor receptor (Homo sapiens) (UniProt P00533); assay: compounds binding epidermal growth factor receptor – biochemical, small-molecule microarray, 635 nm fluorescence, primary screen (AID 1104); settings: EGFR binding, higher = more signal;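 further: score merges 667 nm emission intensity with spot signal to noise over triplicate slides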
Epidermal growth factor receptor (Homo sapiens), sequence (P00533 whole entry, looked up): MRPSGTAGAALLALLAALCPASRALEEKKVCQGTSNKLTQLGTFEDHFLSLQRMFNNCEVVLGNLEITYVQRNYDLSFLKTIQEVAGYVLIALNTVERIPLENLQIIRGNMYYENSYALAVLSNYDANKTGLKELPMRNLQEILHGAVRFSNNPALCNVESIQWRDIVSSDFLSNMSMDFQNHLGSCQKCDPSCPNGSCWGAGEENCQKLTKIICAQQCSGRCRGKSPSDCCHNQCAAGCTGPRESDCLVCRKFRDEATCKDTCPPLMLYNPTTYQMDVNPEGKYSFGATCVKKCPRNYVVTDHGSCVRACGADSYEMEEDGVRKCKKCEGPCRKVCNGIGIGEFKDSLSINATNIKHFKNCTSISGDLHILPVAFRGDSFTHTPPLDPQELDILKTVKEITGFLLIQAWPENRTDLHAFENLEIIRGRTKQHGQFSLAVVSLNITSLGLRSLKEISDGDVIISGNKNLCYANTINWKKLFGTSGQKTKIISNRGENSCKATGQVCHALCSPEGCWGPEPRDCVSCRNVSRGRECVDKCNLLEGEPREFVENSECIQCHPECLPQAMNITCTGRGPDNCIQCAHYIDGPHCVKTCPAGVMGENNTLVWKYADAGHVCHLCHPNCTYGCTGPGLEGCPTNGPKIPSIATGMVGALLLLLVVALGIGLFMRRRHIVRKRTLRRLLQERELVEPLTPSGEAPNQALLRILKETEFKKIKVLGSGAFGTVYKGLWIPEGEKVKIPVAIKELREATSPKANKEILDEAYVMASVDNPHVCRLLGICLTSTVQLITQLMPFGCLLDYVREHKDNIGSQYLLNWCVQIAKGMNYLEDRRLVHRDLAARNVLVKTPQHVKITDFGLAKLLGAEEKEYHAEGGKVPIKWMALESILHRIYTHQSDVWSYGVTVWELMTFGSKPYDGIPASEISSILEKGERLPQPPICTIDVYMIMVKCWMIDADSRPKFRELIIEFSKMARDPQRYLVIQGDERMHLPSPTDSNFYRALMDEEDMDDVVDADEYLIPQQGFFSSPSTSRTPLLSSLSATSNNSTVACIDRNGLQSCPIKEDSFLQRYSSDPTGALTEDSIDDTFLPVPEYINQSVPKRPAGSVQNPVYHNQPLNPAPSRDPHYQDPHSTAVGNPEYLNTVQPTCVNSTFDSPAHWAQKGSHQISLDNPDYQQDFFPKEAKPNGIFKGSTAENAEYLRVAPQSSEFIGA

[8] = biological target: Follistatin-related protein 3 (Homo sapiens) (UniProt O95633); assay: compounds binding follistatin-related protein 3 – biochemical, small-molecule microarray, 635 nm fluorescence, primary screen (AID 1105); settings: FSTL3 binding, higher = more signal;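 further: score merges emission near 667 nm and signal to noise per printed spot across three slides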
Follistatin-related protein 3 (Homo sapiens), sequence (O95633 whole entry, looked up): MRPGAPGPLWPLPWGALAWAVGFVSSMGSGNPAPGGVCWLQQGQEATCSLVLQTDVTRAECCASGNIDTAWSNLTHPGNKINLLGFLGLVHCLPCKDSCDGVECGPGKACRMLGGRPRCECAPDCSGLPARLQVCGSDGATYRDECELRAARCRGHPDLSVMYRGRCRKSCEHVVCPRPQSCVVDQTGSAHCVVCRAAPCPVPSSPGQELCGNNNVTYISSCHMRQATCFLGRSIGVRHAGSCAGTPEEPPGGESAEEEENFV

[9] = biological target: Dickkopf-related protein 1 (Homo sapiens) (UniProt O94907); assay: small molecules binding DKK1 protein – biochemical, small-molecule microarray, 635 nm fluorescence scan, primary screen (AID 1106); settings: higher = more signal;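 further: score merges emission near 667 nm with signal to noise over three replicate slides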
Dickkopf-related protein 1 (Homo sapiens), sequence (O94907 whole entry, looked up): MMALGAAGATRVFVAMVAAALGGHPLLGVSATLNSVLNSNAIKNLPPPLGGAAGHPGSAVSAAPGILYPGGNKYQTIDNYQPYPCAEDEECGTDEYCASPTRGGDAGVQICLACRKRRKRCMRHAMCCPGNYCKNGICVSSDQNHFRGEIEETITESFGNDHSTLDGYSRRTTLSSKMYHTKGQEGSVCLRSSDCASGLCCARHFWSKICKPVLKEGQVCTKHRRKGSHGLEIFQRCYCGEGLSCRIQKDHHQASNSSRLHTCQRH

[10] = test system: Inhibin beta A chain (activin A); assay: small molecules binding activin A – biochemical, small-molecule microarray, 635 nm fluorescence scan, primary screen (AID 1107); settings: INHBA, higher = more signal;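 further: mouse activin A protein probed at 4.33 µg/mL on printed slides; score merges bound-protein fluorescence near 667 nm with spot signal-to-noise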

SMILES	composite z-score [1]	composite z-score [2]	composite z-score [3]	z-score [4]	composite z-score [5]	composite z-score [6]	composite z-score [7]	composite z-score [8]	composite z-score [9]	composite z-score [10]
C[C@@]1([C@@H](NS(=O)(=O)c2cccc3cccnc23)c2ccc(-c3ccccc3)cc2)C[C@H]1C1CCCCC1	0.15	0.778	1.19	-1.19 (inactive)	-0.0983	-0.472	0.0823	0.49	-0.473	0.638
C=CCNC(=O)[C@H]1[C@@H]2C(=O)O[C@@H](c3ccccc3)[C@@H](c3ccccc3)N2[C@@H](c2ccc(OCCO)cc2)[C@]12C(=O)N(C(=O)OCCOC)c1ccc(C#CCNC(N)=O)cc12	1.27	0.02	0.687	0.0908 (inactive)	1.3	0.998	0.686	0.989	0.998	0.823
COCCOC(=O)N1C(=O)[C@@]2(c3cc(C#CCNC(N)=O)ccc31)[C@H](C(=O)N1CCN(c3ncccn3)CC1)[C@H]1C(=O)O[C@H](c3ccccc3)[C@H](c3ccccc3)N1[C@@H]2c1ccc(O)cc1	0.505	-0.326	-0.47	-0.428 (inactive)	-0.735	-0.438	-1.14	-0.997	-1.92	-0.853
C=C(C(=O)CC[C@@H](OC(=O)c1ccccc1-c1ccccc1C(=O)O)c1cccc(OCCO)c1)C(C)C	0.679	-0.318	-0.393	0.436 (inactive)	1.56	0.133	-0.143	0.441	0.907	1.06
CC(C)c1ccc(NN2C(C(O)c3ccccc3)C=CC3C(=O)N(c4ccccc4)C(=O)C32)cc1 (stereo not given)	1.26	1.25	0.98	-0.648 (inactive)	0.715	0.522	-0.144	0.634	-0.624	0.546
C=C(/C=C\CNS(=O)(=O)c1ccc(C)cc1)[C@H](O)[C@H]1CCCN1S(=O)(=O)c1ccccc1[N+](=O)[O-]	0.0251	-0.142	-0.55	-0.465 (inactive)	0.598	0.215	0.629	0.122	0.524	0.509
CCCCC(=C=CC[C@H](O)c1ccccc1OCCO)CCO	0.653	-0.182	-0.0244	-0.25 (inactive)	0.27	-0.123	-0.689	-0.569	-0.429	0.754
